Assay results published in PubChem BioAssay (NCI).
The panel holds about 83,000 compounds, 20% with a hit somewhere; the sample as a whole holds those more often.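 Percent growth is the endpoint: 0 to 100 indicates growth inhibition (40 means 60% inhibition), 0 means no net growth, and negative values indicate cell death.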 Values without a mark were called inactive. Activity calls are given as the source filed them.

Each compound was assayed on SK-MEL-5 melanoma (assay: NCI-60 one-dose screen, 48 h (100 = growth as untreated, 0 = no growth, -100 = all killed)). Conditions: 10 µM unless noted.
Method: Growth inhibition of the SK-MEL-5 human tumor cell line is measured as a screen for anti-cancer activity. Cells are grown in 96 well plates and exposed to the test compound for 48 hours. Compounds are tested at a single concentration, which is 10^-5 M for most compounds. The reported endpoint is percent growth (GI% or GIPRCNT), where numbers from 0 - 100% represent growth inhibition, and numbers from -100% - 0 represent cell death. For example, a value of 40 represents 60% growth inhibition. A value of 0 means no net growth occurred over the course of the experiment. A value of -40 indicates 40% of cells at the beginning of the experiment died by the end of the experiment. A value of -100 means all cells are dead at the end of the experiment.
NCI-60 Human Tumor Cell Lines Screen was performed using the standard one-dose NCI protocol, which is described in more detail at https://dtp.cancer.gov/discovery_development/nci-60/default.htm.
Compounds with GIPRCNT values below 10 were considered active. Activity score was based on GIPRCNT using the following formula: […]
Score is 0 for GIPRCNT values of 100 or above, 50 for GIPRCNT values of 0, and 100 for GIPRCNT values of -100.
With `O=C1/C(=C/c2ccc3c(c2)OCO3)SC(=S)N1CCc1ccc(O)cc1` the growth was 98.2%.
Work on `O=S(=O)(Nc1ccc(OC(F)F)cc1)c1ccc(-c2cnc(C3CC3)o2)cc1` yielded a growth of 57.7%.
Compound `Cn1cc(-c2nonc2-c2c[nH]c3ccccc23)c2cccnc21` has a growth of 26.3%.
With `c1ccc(-c2c(-c3ccccc3)[n+](Cc3ccc4ccccc4c3)c(-c3ccc(-c4nc5ccccc5s4)cc3)n2Cc2ccc3ccccc3c2)cc1` the growth was -98.3% (active).
Compound `CN1CCN(c2ccc(Nc3c4ccccc4nc4ccccc34)cc2)CC1` has a growth of 102%.
With `O=c1c(F)cn(Cc2ccccc2CCl)c(=O)n1Cc1ccccc1CCl` the growth was -100% (active).
In the case of `O=C(Cc1ccccc1Nc1c(Cl)cccc1Cl)NN1C(=O)/C(=C/c2ccc(Br)cc2)SC1=S`, the growth is reported as 98.6%.
With `O=C(/C=C/c1ccc(C(F)(F)F)cc1)Nc1ccc(C=C2c3ccccc3C(=O)c3ccccc32)cc1` the growth was 44.7%.
`CC(C)C1=C[C@@]23CC[C@@H]4[C@](C)(CCC[C@@]4(C)C(=O)N4CCCNCC4)[C@H]2C[C@@H]1[C@H]1C(=O)CCC(=O)[C@H]13` gave a growth of 97.7%.
In the case of `CON1C(=O)CC[C@]2(C)[C@H]3CC[C@@H]4C([C@@]5(C)CCC(=O)O5)CC[C@@]4(C)[C@]3(C)CC[C@H]2C1(C)C` (stereo not given in full), the growth is reported as 98.4%.
`O=c1nc2oc3ccc4ccccc4c3cc-2s1` was tested, and the growth was 10.8%.
`COc1cccc(-c2nc3sccn3c2-c2ccnc(NCCCNS(=O)(=O)c3cccc(F)c3)c2)c1` was tested, and the growth was -31.2% (active).
In the case of `Cc1[nH]c(-c2ccc3cc[nH]c3c2)c2c1C(=O)CCCC2`, the growth is reported as 49.6%.
In the case of `Cc1ccc(NC(=O)/C=C/c2ccccc2)c(C(N)=O)c1`, the growth is reported as 6.05% (active).
For `COc1cccc(C2=NN3C(C2)c2cc(Br)cc(OC)c2OC32CCN(Cc3ccccc3)CC2)c1` (stereo not given), the growth was 99.5%.
`Cn1cc(C(=O)c2nc(-c3c[nH]c4ccc(Br)cc34)no2)c2cc(F)ccc21` gave a growth of 83.8%.
`COCCNc1ccc2c3c(cccc13)C(=O)N(CCN(C)C)C2=O` was tested, and the growth was -33.5% (active).
For `COc1nc2c(c(=O)n1C)CN(Cc1ccccc1)C=N2`, the growth was 111%.
`CSc1nc(Nc2cccc(NC(=O)CCl)c2)c(C#N)c(-c2cccc([N+](=O)[O-])c2)n1` showed a growth of 34.3%.
Work on `CCOC(=O)n1cc(-c2nonc2-c2cn(C)c3ncccc23)c2ccccc21` yielded a growth of 77.3%.
`CSc1nc(NCc2ccccc2)c(C#N)c(-c2cccc([N+](=O)[O-])c2)n1` was tested, and the growth was 100%.
`Cc1ccc2c(c1)C(=O)/C(=C/c1cccc(OCC(=O)c3ccc(Cl)cc3)c1)CS2` was tested, and the growth was 85.1%.
With `Cn1c(NCCc2ccc(O)c(O)c2)nc2c1c(=O)n(Cc1ccc(Cl)c(Cl)c1)c(=O)n2C` the growth was 65.4%.
`COc1cccc(-c2nn(C(C)(C)C)cc2-c2ccnc(NCCCNS(=O)(=O)c3cccc4ccccc34)c2)c1` showed a growth of 100%.
`COc1ccc(C(=S)N2CCN(c3cccc(Cl)c3)CC2)cc1` was tested, and the growth was 130%.
Work on `CCCc1cc(=O)n2c(C(=O)Nc3ccc(F)cc3)c(C(=O)Nc3ccc(F)cc3)sc2n1` yielded a growth of 82.8% [30 µM].
`Oc1cccc(-c2nc(N3CCOCC3)c3c4c(sc3n2)CCCC4)c1` gave a growth of 46.6%.
Compound `C=CC(=O)Nc1cccc(-c2nc(SC)nc(NCCN3CCOCC3)c2C#N)c1` has a growth of 94.9%.
Compound `Cc1cc2nc(NC(=O)CN3CCN(CCN4C(=O)c5cccc6cccc(c56)C4=O)CC3)sc2cc1C` has a growth of 77%.
In the case of `COc1cc(/C=C/c2cc(O)c3cc(C(C)=O)c(=O)oc3c2)cc2c1O[C@]1(C)CC[C@@H](O)C(C)(C)[C@H]1C2`, the growth is reported as -96.8% (active).
`CSc1nc(Nc2cccc(NC(=O)/C(C#N)=C/c3c(Cl)cccc3Cl)c2)c(C#N)c(-c2cccc([N+](=O)[O-])c2)n1` gave a growth of 49.6%.
With `Cc1[nH]c(-c2cc(N)ccc2Cl)c2c1C(=O)CCCC2` the growth was 1.73% (active).
Work on `CC(C)(C)c1cc(C(C)(C)C)cc(S(=O)(=O)Nc2cc3ccccc3cc2C(=O)NCCN)c1` yielded a growth of 81.1%.
`C#CCOc1ccc2ncnc(N3CCC(NC(=O)CCl)CC3)c2c1` showed a growth of 75% [8.25 µM].
`CC1=NN(c2nc(-c3ccc(Cl)cc3)c(C#N)c(N3CCOCC3)n2)C(=O)C1` gave a growth of 94.3%.
`COc1ccc(-c2nc3ccc(-c4nc5ccc(N6CCN(c7ccc(F)cc7)CC6)cc5[nH]4)cc3[nH]2)cc1OC` gave a growth of 65.6%.
Compound `CCOC(=O)c1csc(NC(=O)COc2cccc(/C=C3\CSc4ccccc4C3=O)c2)n1` has a growth of 54.5%.
`CC(=O)c1nc2ccccc2n1CC(=O)c1cccc(Cl)c1` was tested, and the growth was -13.2% (active).
`COc1cc2nc(N3CCCC3)nc(NCc3ccccc3)c2cc1OC` gave a growth of 67.8%.
`N#Cc1c(-c2ccc(Cl)cc2)nc(N=Nc2c(O)[nH]c3ccc(Cl)cc23)nc1N1CCOCC1` was tested, and the growth was 97.3%.
